Results filed as inconclusive are left out. A call without a number means that no potency is given here. A number with no mark means an inactive call. Active and inactive are the calls of the source. The call rests on the fitted dose curve; in most records, active means well fitted inhibition curve with a large enough effect in the repeat runs; inconclusive means weak or mixed curves, or effect the other way; inactive means no such curve, though single readings can be large or run the other way.
assay: qHTS assay to identify small molecule antagonists of the retinoic acid receptor (RAR) signaling pathway (AID 1159552; further: nearly all actives have a fitted effect of over 50% in size); settings: C3RL4 RARE luciferase reporter, retinol-stimulated, 6 h; series mostly up to 92.4 µM
Outline: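 Cells of the C3RL4 line were seeded, incubated overnight, then dosed with compounds in DMSO followed immediately by retinol (1 uM final). Six hours later luciferase detection reagent went in; signal was measured after 30 min at RT.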

Structure (SMILES) | Potency | activity, negative = inhibition
Nc1ccc(S(=O)(=O)NCc2ccccc2)cc1 | inactive | 
Cc1cccc(C)c1NC(=O)c1cc(S(N)(=O)=O)c(Cl)cc1O | inactive | 
CC(C)(C)S | inactive | 
CCN(CC)C(=O)/C(C#N)=C/c1cc(O)c(O)c([N+](=O)[O-])c1 | inactive | 
CCCCOC(=O)CCCCC(=O)OCCCC | inactive | 
CC(C)(C(=O)c1cccnc1)c1cccnc1 | inactive | 
CC(C)Cc1ccc(CC(=O)O)cc1 | inactive | 
O=C(O)CCS | inactive | 
CC(C)C(=O)OCCOc1ccccc1 | inactive | 
CCC(=O)OCc1ccc(OC)cc1 | inactive | 
CC(=O)c1ccc[nH]1 | inactive | 
Nc1nc(-c2ccc([N+](=O)[O-])cc2)cs1 | inactive | 
CCCCCCCCCCCSCC(=O)O | inactive | 
CC1=CC[C@@]23C[C@@H]1C(C)(C)[C@@H]2CC[C@H]3C | inactive | 
C=Cc1ccc(OC(C)=O)cc1 | inactive | 
C1CCCCC1 | inactive | 
O=C(O)c1cccc(Oc2ccccc2)c1 | inactive | 
O=C1[C@@H]2[C@H]3CC[C@H](C3)[C@@H]2C(=O)N1CCCCN1CCN(c2ncccn2)CC1 | inactive | 
CC(C)COC(=O)COc1cc(Cl)c(Cl)cc1Cl | inactive | 
CCCC(=O)OC(=O)CCC | inactive | 

Structure (SMILES) | Potency | activity, negative = inhibition
COc1cc(S(=O)(=O)Nc2ccccc2)c(OC)cc1N | inactive | 
Cc1cc([N+](=O)[O-])ccc1N | inactive | 
CC(=O)OCC1=C(C(=O)O)N2C(=O)[C@@H](NC(=O)CSc3ccncc3)[C@H]2SC1 | inactive | 
COc1ccc(CCN(C)CCCN2CCc3cc(OC)c(OC)cc3CC2=O)cc1OC | inactive | 
Oc1cccc2[nH]ccc12 | inactive | 
Cc1ccc(N(CCO)CCO)cc1 | inactive | 
CC(=O)OCC(C)C | inactive | 
O=C(O)CCC(=O)OC[C@@H](NC(=O)C(Cl)Cl)[C@H](O)c1ccc([N+](=O)[O-])cc1 | inactive | 
Nc1ccc(F)cc1 | inactive | 
CSCC[C@H](NC(=O)[C@H](Cc1c[nH]c2ccccc12)NC(=O)CCNC(=O)OC(C)(C)C)C(=O)N[C@@H](CC(=O)O)C(=O)N[C@@H](Cc1ccccc1)C(N)=O | inactive | 
CC[C@H]1OC(=O)[C@H](C)[C@@H](O[C@H]2C[C@@](C)(OC)[C@@H](O)[C@H](C)O2)[C@H](C)[C@@H](O[C@@H]2O[C@H](C)C[C@H](N(C)C)[C@H]2O)[C@](C)(O)C[C@@H](C)C(=O)[C@H](C)[C@@H](O)[C@]1(C)O | inactive | 
O=C(NS(=O)(=O)/C=C/c1ccccc1)c1ccc(F)cc1Cl | inactive | 
O=C(c1ccccc1)c1ccc(O)cc1 | inactive | 
CC(C(=O)O)c1ccc(C(=O)c2cccs2)cc1 (centres undefined) | inactive | 
O=C1c2ccccc2C(=O)c2c(O)ccc(O)c21 | inactive | 
CC(C)N(C)C | inactive | 
C=CC(=O)O | inactive | 
CCC(Cl)CC(Cl)C(Cl)C(Cl)C(Cl)C(C)Cl (centres undefined) |  | 84.9% [at 19 µM]
CCN(CC)CCOC(=O)C(c1ccccc1)c1ccccc1 | inactive | 
